# Compounds with a hit are over-represented: about 4.1% of the library has one in this group of screens.
# tim23-1 inh: growth inhibitors of tim23-1 mutant yeast, primary screen, luminescence, uHTS; S. cerevisiae tim23-1 growth, BacTiter-Glo luminescence, 24 h; inhibition, % at 20 µM; 330,000 tested, 1.3% active; AID 463212, 2010;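 active = growth inhibition of the mutant yeast at or above 50%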;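 note: temperature-sensitive mutant grown at 25 °C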
# TIM10 inh: growth inhibitors of isogenic TIM10 control yeast, primary screen, counter-screen for tim10-1 yeast inhibitor project, luminescence, uHTS | S. cerevisiae TIM10 strain growth, BacTiter-Glo luminescence, 24 h | 330,000 tested, 1.4% active | inhibition, % at 10 µM;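 active = inhibition of 40% or more at the single tested concentration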;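 note: wild-type TIM10 isogenic control strain grown at permissive 25 °C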
# tim10-1 inh: growth inhibitors of tim10-1 mutant yeast, primary screen, luminescence, uHTS. S. cerevisiae tim10-1 ts strain growth, BacTiter-Glo, 24 h. AID 463190, 2010. inhibition, % at 20 µM. 330,000 tested, 2.2% active;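 active = inhibition of at least 40%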;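 note: mutant grown at 25 °C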
# NALP3 yeast inh: NALP3 inflammasome inhibitors in reconstituted yeast, primary screen, luminescence, uHTS. Yeast reconstituted NLRP3/ASC/caspase-1, beta-gal luminescence, 24 h. 330,000 tested, 0.39% active. AID 2825, 2010. inhibition, % at 10 µM;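 active = inhibition of 50% or more; inactive = inhibition below 50%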
# NALP1 yeast inh: NALP1 inflammasome inhibitors in reconstituted yeast, colorimetric, S. cerevisiae, triplicate retest; AID 2071, 2009; 280,000 tested, 0.61% active; inhibition, % at 10 µM; S. cerevisiae NALP1/ASC/caspase-1 growth, X-gal OD620, 72 h; in the data active = inhibition mostly above about 24%, no sharp cut-off; inactive = mostly below about 32%
# tim10-1 conf: growth inhibitors of tim10-1 mutant yeast, confirmation, single concentration, luminescence, S. cerevisiae; S. cerevisiae tim10-1 ts strain growth, BacTiter-Glo, 24 h; 7,400 tested, 56% active; shares compounds with tim10-1 inh; inhibition, % at 20 µM; AID 463213, 2010;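 active = inhibition of yeast growth at or above a set limit in either of two repeat tests at 20 µM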;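 note: tim10-1 mutant grown at permissive 25 °C to find synthetic lethal compounds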
# Hits are given with their value; - = inactive; . = no result shown; ! = not active in a repeat.
SMILES,tim23-1 inh,TIM10 inh,tim10-1 inh,NALP3 yeast inh,NALP1 yeast inh,tim10-1 conf
Cc1ccc(S(=O)(=O)n2nc(OC(=O)c3ccco3)cc2N)cc1,-,-,42.2,-,.,-
Cc1ccc(NC(=O)Nc2ccc(F)c(Cl)c2)cc1,-,-,-,-,-,.
O=C(NC1CCC(=O)N(CCSc2ccccc2)CC1)OCc1ccccc1 (stereo not given),-,-,48,-,-,-
CCn1c2ccccc2c2nnc(SCC(N)=O)nc21,-,-,-,-,-,.
CCCN(CCC)c1nc2ccccc2nc1C(C#N)C(=O)OCCOC (stereo not given),-,-,-,-,.,.
CSCCC(NS(=O)(=O)c1cccc(C(F)(F)F)c1)C(=O)N(C)CCOc1ccc(Cl)cc1 (stereo not given),-,-,-,-,.,.
Cc1nn(-c2cccc(Cl)c2)c2c1C(c1cccnc1)C(C#N)=C(N)O2 (stereo not given),-,-,41,-,-,31
C/C(=N\NC(=S)NCCc1ccccc1)c1ccc(O)cc1O,-,-,43,-,-,-
O=C(CNc1cccc2ccccc12)N/N=C/c1cccc(Oc2ccccc2)c1,-,-,42,-,-,-
COC(=O)c1ccccc1NC(=O)CSc1nc(O)cc(=O)n1C1CCCC1,-,-,46,-,-,-
COc1ccccc1/C=C/C(=O)NCc1ccccn1,-,-,-,-,-,.
CC(C)CCNC(=O)c1cccc(C(=O)NCCC(C)C)c1,-,-,-,-,-,.
O=C(Nc1cccc(F)c1)/C(=C\c1ccco1)NC(=O)c1ccco1,-,-,-,-,-,.
Cc1c(-c2nc3ccccc3[nH]2)cnn1C,-,-,-,-,.,.
Cc1ccc(C)c(NC(=S)NNC(=O)c2csc3c2CCC(C)C3)c1 (stereo not given),-,-,44.5,-,.,34.4
CCC(=O)N1CCN(c2ccc(NC(=S)NC(=O)c3cc4ccccc4o3)cc2)CC1,-,-,-,-,-,.
O=c1[nH]c(S)nc2sc3c(c12)CCCC3,-,-,-,-,-,.
CCOC(=O)c1ccc(-n2c(CCC(=O)O)ccc2-c2ccc(F)cc2)cc1,-,-,-,-,-,.
COc1cc2nc(N3CCN(c4cc(C)ccc4C)CC3)nc(N)c2cc1OC,-,-,45,-,-,-
COc1ccc(/C=N/NC(=O)c2nc(-c3ccccc3)n(-c3ccccc3)n2)c(O)c1,-,-,-,-,-,.
COc1cc(N=c2ssnc2Cl)c(OC)cc1Cl,-,-,41.7!,-,-,50.8
Cc1ccc(C(=O)NCC#N)cc1,-,-,-,-,-,.
O=C(NCC(c1cccs1)N1CCOCC1)c1cc([N+](=O)[O-])cc([N+](=O)[O-])c1 (stereo not given),-,-,42,-,-,-
Cc1cc(C)c2sc(NC(=O)c3ccc([N+](=O)[O-])o3)nc2c1,-,-,56,-,-,54
O=C(Nc1ccc(Cl)cc1)c1ccc2ncsc2c1,-,-,-,-,-,.
SMILES,tim23-1 inh,TIM10 inh,tim10-1 inh,NALP3 yeast inh,NALP1 yeast inh,tim10-1 conf
CN1/C(=C/C2CC(=O)N(c3cccc4ccccc34)C2=O)C(C)(C)c2ccccc21 (stereo not given),-,-,51,-,-,39
COC(=O)c1ccccc1NC(=O)C1CCCC1,-,-,-,-,-,.
COc1ccc(C2CC(c3ccccc3)=NN2c2ccc(Cl)c(C(=O)O)c2)cc1 (stereo not given),-,-,-,-,-,.
Cc1cc(C(=O)NNC(=S)NCc2ccco2)n(C)n1,-,-,-,-,-,.
CCC(C(=O)NC(CC(=O)O)c1ccc(Cl)cc1)c1ccccc1 (stereo not given),-,-,-,-,-,.
Cc1ccc(CNC(=O)c2ccc(NC(=O)C3=CSCCO3)cc2)cc1,-,-,-,-,-,.
O=C(NCC1OCCc2ccccc21)c1cc(COc2ccc(F)cc2Cl)on1 (stereo not given),-,-,-,-,-,.

# Assay outcomes (PubChem BioAssay)
